Structures are written as SMILES. The campaign covered roughly 220,000 compounds. About 910 (0.41%) were called active.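 Rule for the calls: active = primary inhibition above the hit cutoff, then over 50% inhibition at one or more dose response concentrations (cut at about 23% in these data, passing the limit was not always enough); inconclusive = conflicting primary data, or primary hits not chosen for dose response; inactive = low primary inhibition, or under 50% at every dose.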 The list comes from a sample in which actives are over-represented; it also holds similar structures and randomly drawn compounds. Entries with a potency or affinity are not part of this list.

For this test, the target named is Aminopeptidase N (Plasmodium falciparum (isolate 3D7)) (UniProt O96935). Put plainly: P. falciparum M1AAP inhibitors, biochemical, fluorogenic H-Leu-NHMec substrate, 1536-well (AID 1445).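 Note: plate controls were DMSO full reaction for no effect and no enzyme background for full effect.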 Particulars: recombinant M1AAP, H-Leu-NHMec fluorogenic kinetic assay; at 30 µM, active compounds read high unless noted.
Sequence of Aminopeptidase N (Plasmodium falciparum (isolate 3D7)) (O96935 whole entry, looked up): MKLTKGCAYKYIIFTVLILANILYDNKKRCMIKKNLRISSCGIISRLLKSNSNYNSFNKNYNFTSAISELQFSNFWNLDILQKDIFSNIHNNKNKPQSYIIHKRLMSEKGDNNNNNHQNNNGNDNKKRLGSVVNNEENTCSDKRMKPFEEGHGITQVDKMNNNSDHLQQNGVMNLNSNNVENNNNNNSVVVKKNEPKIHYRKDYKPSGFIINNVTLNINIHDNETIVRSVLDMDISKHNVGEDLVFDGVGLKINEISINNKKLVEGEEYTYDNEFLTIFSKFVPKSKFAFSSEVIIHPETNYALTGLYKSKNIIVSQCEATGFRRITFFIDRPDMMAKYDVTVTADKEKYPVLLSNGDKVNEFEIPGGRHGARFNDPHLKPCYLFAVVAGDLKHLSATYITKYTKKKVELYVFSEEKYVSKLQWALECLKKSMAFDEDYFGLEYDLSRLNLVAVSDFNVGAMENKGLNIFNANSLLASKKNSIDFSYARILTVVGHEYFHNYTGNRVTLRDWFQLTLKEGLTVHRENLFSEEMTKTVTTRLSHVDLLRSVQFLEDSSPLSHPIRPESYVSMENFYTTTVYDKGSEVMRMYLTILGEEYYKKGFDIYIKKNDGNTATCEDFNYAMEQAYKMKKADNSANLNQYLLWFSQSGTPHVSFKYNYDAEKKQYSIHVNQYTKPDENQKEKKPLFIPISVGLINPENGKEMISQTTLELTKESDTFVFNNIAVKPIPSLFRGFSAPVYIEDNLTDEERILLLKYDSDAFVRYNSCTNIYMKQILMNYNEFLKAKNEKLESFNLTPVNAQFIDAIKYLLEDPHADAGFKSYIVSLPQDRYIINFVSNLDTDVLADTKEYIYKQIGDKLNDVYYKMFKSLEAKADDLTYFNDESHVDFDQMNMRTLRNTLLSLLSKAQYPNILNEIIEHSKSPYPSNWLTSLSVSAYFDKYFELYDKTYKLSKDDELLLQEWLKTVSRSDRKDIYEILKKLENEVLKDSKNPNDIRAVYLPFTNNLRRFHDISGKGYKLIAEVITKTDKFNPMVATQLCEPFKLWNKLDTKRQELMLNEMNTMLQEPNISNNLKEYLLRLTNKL
With `O=C(Nc1ccc(Br)cc1)c1cccn1-c1ncc(C(F)(F)F)cc1Cl`, the inhibition is -0.41% (inactive).
The same measure for `COc1ccc(/C=C2/C(=N)N3C(=NC2=O)Sc2cc(S(C)(=O)=O)ccc23)cc1OC`: 4.37% (inactive); for `CCCOC(=O)c1ccc(Oc2c(-c3ccc(OCC)cc3O)n[nH]c2C)cc1`: -5.24% (inactive); for `O=c1c2ccccc2nc(COc2ccccc2)n1/N=C/c1ccc(O)cc1O`: 19.8% (inactive).
The same measure for `Cc1nc(N)sc1C(=O)N/N=C/c1ccccc1[N+](=O)[O-]`: 5.94% (inactive); for `Cc1ccc(CN(Cc2cc3cc4c(cc3[nH]c2=O)OCCO4)Cc2nnnn2Cc2ccco2)cc1`: 22.7% (inactive); for `CC(=O)Nc1ccc(NC(C)=O)s1`: 2.97% (inactive).
The same measure for `O=C(N/N=C\c1ccc(-c2ccccc2[N+](=O)[O-])o1)C1COc2ccccc2O1` (stereo not drawn): 5.3% (inactive); for `O=C1NCCCc2nonc21`: 0.35% (inactive); for `COC(=O)c1cc(O)c(O)c(O)c1`: 6.36% (inactive).
Consider `CC(=O)c1sc(-c2ccc(F)cc2)cc1NS(=O)(=O)c1ccc(C)cc1`, for which the inhibition was 0.65% (inactive).
Regarding `CCCn1nc(C(=O)NCc2ccc3c(c2)OCO3)c2ccccc2c1=O`, the inhibition is 9.46% (inactive).
The same measure for `CCCCn1c(NS(=O)(=O)c2ccccc2)c(S(=O)(=O)c2ccc(C)cc2)c2nc3ccccc3nc21`: -1.2% (inactive); for `O=C1CN2C(=Nc3ccc(Cl)cc3C2c2ccccc2)CN1` (stereo not drawn): 27.9% (active).
The same measure for `O=C1NC(=S)N/C1=C\c1ccccc1OCc1ccc(C(=O)O)cc1`: 14.7% (inactive).
The same measure for `O=C(Nn1cc(C(=O)Nc2ccc(F)cc2F)c2ccccc2c1=O)c1cnccn1`: 5.45% (inactive); for `COCCNc1cc(C)c(C#N)c2nc3ccccc3n12`: -4.32% (inactive); for `CC(/C=C1\SC(=S)N(NC(=O)c2cccc(O)c2)C1=O)=C\c1ccccc1`: -3.91% (inactive).
For `O=C(CSc1nc2nc(-c3cccs3)cc(C(F)(F)F)c2c(=O)[nH]1)Nc1ccc(F)c(F)c1`, the inhibition is 12.9% (inactive).
The same measure for `CS(=O)(=O)N(CC(=O)Nc1ccccc1Cl)c1ccc(Cl)cc1`: 4.49% (inactive); for `N#Cc1sc2nc(-c3cccs3)cc(-c3ccccc3)c2c1N`: 13.3% (inactive).
The same measure for `O=C(N/N=C/c1ccc(Sc2ccccn2)o1)c1cc2ccccc2cc1O`: 33% (inactive).
The same measure for `Cc1ccc(C(=O)NCC(=O)OCC(=O)NCCc2ccccc2)s1`: 0.53% (inactive); for `Oc1c(Cl)cc(Cl)c2c1NCCC2`: 7.06% (inactive); for `CCOC(=O)CCCCC(=O)c1[nH]c(=O)[nH]c1CSc1nc2ccccc2[nH]1`: 8.8% (inactive).
Consider `COc1ccc(NC(=O)c2ccccc2F)cc1Cl`, for which the inhibition is 5.75% (inactive).
Consider `O=C(CSc1nc(O)cc(=O)[nH]1)N1c2ccccc2Sc2ccccc21`, for which the inhibition was 18.4% (inactive).
The same measure for `COc1ccc(NC(=O)C2C3C=CC(C3)C2C(=O)NCc2ccccn2)c(OC)c1` (stereo not drawn): 25.6% (active); for `CCCc1cc(=O)oc2c(C)c(O)c(CN3CCCCC3)cc12`: -4.01% (inactive); for `COc1ccc(N=C2NC(=O)/C(=C\c3ccco3)S2)cc1`: 6.07% (inactive).
The same measure for `COC(=O)N/N=C\c1ccc(OC(=O)c2ccco2)cc1`: 5.66% (inactive); for `O=c1c2[nH]c3ccccc3c2ncn1CCN1CCCCC1`: 8.11% (inactive).
The same measure for `CC(=O)Nc1ccc(-c2ccccc2)s1`: 25.4% (active); for `O=C(O)C1C2C=CC(C2)C1C(=O)NCc1ccccn1` (stereo not drawn): -0.69% (inactive).
In the case of `O=C(NCc1ccc2c(c1)OCO2)C1CCN(S(=O)(=O)N2CCCCC2)CC1`, the inhibition was 10.8% (inactive).
As for `COc1ccc(C(=O)NNC(=O)CSc2nnc(-c3cccnc3)n2C)cc1`, the inhibition is 10.3% (inactive).
The same measure for `O=C1c2ccccc2C(=O)N1c1ccc(-c2nc3ccccc3o2)cc1`: -1.24% (inactive); for `COc1cc(OC)c(-c2c3cc(O)c(=O)cc-3oc3cc(O)c(O)cc23)cc1OC`: 22.9% (inactive).
The same measure for `Cc1ccc(/C=N/NC(=O)c2cccs2)cc1[N+](=O)[O-]`: 5.44% (inactive).
The same measure for `COc1ccc(N2CCN(C(=O)COc3ncnc4ccccc34)CC2)cc1`: 0.28% (inactive); for `OCCNc1nc(OCC(F)(F)F)nc(N2CCN(C34CC5CC(CC(C5)C3)C4)CC2)n1`: 9.11% (inactive).
For `CCOC(=O)C1=C(CN2CCSCC2)NC(=O)NC1c1ccc2c(c1)OCO2` (stereo not drawn), the inhibition is -5.96% (inactive).
The same measure for `CCOc1ccc(NC(=O)C/C(N)=N/O)cc1`: -8.44% (inactive); for `COc1cc([N+](=O)[O-])ccc1NC(=O)CCCOc1ccc(C)cc1`: 17.4% (inactive).
The same measure for `Cc1ccc(NC(=O)CCNS(=O)(=O)c2cc(Br)cnc2N)c(Cl)c1`: 6.45% (inactive); for `COc1ccc(N(CC(=O)Nc2ccccc2C(=O)O)S(=O)(=O)c2ccc(C)c([N+](=O)[O-])c2)cc1`: 6.07% (inactive).
Consider `O=C(Cn1nnc2ccccc2c1=O)N[C@@H](Cc1ccccc1)C(=O)O`, for which the inhibition is 2.79% (inactive).
The same measure for `CN(C)c1ccc(NC(=O)Cn2c(=O)n(Cc3ccccc3)c(=O)c3ccccc32)cc1`: 10.9% (inactive); for `CCOc1ccc(CCNC(=O)COC(=O)c2cc(OC)cc(OC)c2)cc1OCC`: 6.82% (inactive).
The same measure for `NS(=O)(=O)c1ccc(-c2ccc(/C=N/NC(=O)c3ccc([N+](=O)[O-])cc3)o2)cc1`: 2.02% (inactive); for `Cc1nn2c(N3CCOCC3)c3c(nc2c1-c1ccccc1)CCCC3`: 4.17% (inactive).
The same measure for `Cc1nnc2sc(-c3ccccn3)nn12`: -1.47% (inactive); for `Cc1cccc(N(CC(=O)NC2CCCC2)C(=O)CS(=O)CC(=O)Nc2ccc3c(c2)OCO3)c1` (stereo not drawn): 1.66% (inactive).
On to `COc1cccc(N2CC(O)Cn3c2nc2c3c(=O)n(CCCc3ccccc3)c(=O)n2C)c1` (stereo not drawn), for which the inhibition was 2.82% (inactive).
The same measure for `Cc1ccccc1NC(=O)CN1C(=O)C2C3CC(C(Br)C3Br)C2C1=O` (stereo not drawn): 5.98% (inactive).
`COc1ccc(OC)c(C2=NOC(C(=O)NCc3ccccn3)C2)c1` (stereo not drawn): the inhibition is -2.41% (inactive).
For `O=C(O)c1ccc(N2C(=O)c3[nH]nc(-c4ccccc4)c3C2c2ccccc2)cc1` (stereo not drawn), the inhibition is 2.78% (inactive).
The same measure for `Cc1ccc(C(=O)CC2(O)C(=O)Nc3ccccc32)s1` (stereo not drawn): -3.92% (inactive).
With `CCc1cccc(CC)c1NC(=S)NCCc1c(C)[nH]c2ccccc12`, the inhibition is 0.39% (inactive).
Regarding `CCn1nnnc1NCc1ccc(N2CCCC2)cc1`, the inhibition was 5.58% (inactive).
The same measure for `O=C(CSc1nc2ccccc2s1)NCCOc1ccc(Cl)cc1`: -0.05% (inactive); for `Cc1ncc(CO)c(/C=N/NC(=O)c2ccc(O)cc2)c1O`: 7.46% (inactive).
For the compound `Cc1nc2ccccc2c2oc(C(=O)N3CCC(N4CCCCC4)CC3)cc12`, the inhibition was -1.44% (inactive).
Turning to `N#C/C(=N\Nc1cccc(Cl)c1)C(=O)c1ccccc1`, the inhibition is 23.3% (active).
The same measure for `Clc1ccc(/C=N/Nc2nnc(Cl)c3ccccc23)cc1`: 14.4% (inactive); for `CCc1ccc(OCC(=O)NC(NC(=S)Nc2ccc(C)cc2C)C(Cl)(Cl)Cl)cc1` (stereo not drawn): 1.79% (inactive); for `COC(=O)c1ccc(-c2ccc(/C=N/N3C(=O)C4C5C=CC(C6CC56)C4C3=O)o2)cc1` (stereo not drawn): 4.36% (inactive).
The same measure for `Cc1ccc(C(=O)NC2CCN(CC(=O)NCc3cccs3)CC2)cc1`: 15.8% (inactive).
The same measure for `COC(=O)C1=C(N)Oc2cc(C)n(CCCn3ccnc3)c(=O)c2C1c1ccc(Cl)cc1` (stereo not drawn): 27.9% (active).
Turning to `COC(=O)/C(=C\Nc1cccc(Cl)c1C)c1ncc(C(F)(F)F)cc1Cl`, the inhibition was -7.97% (inactive).
For `CCCOc1ccc(CSc2n[nH]c(C)n2)cc1`, the inhibition is 8.48% (inactive).
The same measure for `O=C(Cc1csc(-c2ccccc2)n1)NCc1ccccc1F`: 2.51% (inactive); for `N#Cc1cc2c(nc1SCc1ccccc1)CCC2`: -3.56% (inactive); for `COc1ccc(C(=O)/C(=C/c2cccs2)c2nc3ccccc3o2)cc1`: 15.5% (inactive).
The same measure for `CCCN(CCC)c1ncnc2c1cnn2-c1ccc(OC)cc1`: 2.75% (inactive); for `O=C1C(C2=NC(C(=O)O)C3C(=O)N(c4ccccc4)C(=O)C23)=C(O)c2ccccc21` (stereo not drawn): 10.7% (inactive); for `COc1ccc(-c2csc(NC(=O)c3cccs3)c2C(=O)O)cc1OC`: 19.5% (inactive).
Turning to `COc1ccc(C2c3[nH]c4ccccc4c3CCN2C(=O)c2ccc(=O)n(C)n2)c(F)c1` (stereo not drawn), the inhibition is -6.53% (inactive).
The same measure for `N#CCSc1nnc(Cc2cccs2)n1C1CCCCC1`: 1.61% (inactive); for `Cc1c(C)c2cc(Cl)c(O)c(CN(C)C)c2oc1=O`: 14.8% (inactive); for `CC(C)Oc1ccc2ccccc2c1C=O`: 23.8% (active).
Regarding `Cc1ccc2c(c1)-c1c(cnn1CC(=O)NC(C)CCc1ccco1)CO2` (stereo not drawn), the inhibition was 25.2% (active).
The same measure for `CCN1CCN(Cc2cc(=O)oc3ccc(Cl)cc23)CC1`: 1.72% (inactive); for `Cc1cc(C)n(CC(=O)N/N=C/c2cc([N+](=O)[O-])ccc2O)n1`: 31.6% (inactive); for `COc1ccc(/C=N/NC(=O)c2sc(C)nc2C)cc1`: 9.79% (inactive).
For the compound `CCOC(=O)Cn1nc(C)c(NC(=O)COc2ccccc2[N+](=O)[O-])c1C`, the inhibition was 0.47% (inactive).
The same measure for `COC(=O)c1ccc(NC(=O)C2CC2)o1`: -0.61% (inactive); for `Cc1cccc(S(=O)(=O)Nc2nc3ccccc3nc2NCc2ccco2)c1`: 14.8% (inactive).
As for `Cc1cc(C(=O)N/N=C/c2cc(Cl)cc([N+](=O)[O-])c2O)c2ccccc2n1`, the inhibition is 30.4% (inactive).
`Cc1noc(NS(=O)(=O)c2ccc(NC(=O)CCN3C(=O)c4ccccc4C3=O)cc2)c1C`: the inhibition is 12.8% (inactive).
The same measure for `O=c1cc(C23CC4CC(CC(C4)C2)C3)[nH][nH]1`: -6.62% (inactive); for `Cc1cc2oc(=O)c3c(c2cc1OCc1nn[nH]n1)CCCC3`: 10.1% (inactive); for `O=[N+]([O-])c1cccc(-c2ccc(/C=N/NC(=S)Nc3ccccc3)o2)c1`: 2.03% (inactive).

Values taken from PubChem BioAssay AID1445 (SRMLSC, 2008).
